Values without a mark were called inactive.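 The calls were made as follows: active = growth AUC significantly below the DMSO wells by Dunnett test; inactive = the rest.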
Columns and labels:
Assay in all cases: relative growth (AUC of 72 h growth curve relative to DMSO control, dAUC) (ratio); higher = more growth (less inhibition), active = hit call of the paper
Conditions in all cases: 20 µM
[1] = system: Aeromonas 1 (Aeromonas sp. AE235)
Summary of the method: (§1)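 Cultures grown to carrying capacity in Luria–Bertani medium, drawn from Icelandic stream sediment and Silwood Park soil isolates and whole sediment communities, were diluted 1:100 into 96-well plates with each chemical at 20 µM (1% DMSO) and read at A600 hourly for 72 h. The spline-integrated area under the growth curve, divided by the mean of the DMSO controls, is reported as relative growth (dAUC). Values are means of three biological replicates.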

[2] = system: Aeromonas 2 (Aeromonas sobria)
Summary of the method: as §1

[3] = system: Aeromonas 3 (Aeromonas popoffii)
Summary of the method: as §1

[4] = system: Argrobacterium 1 (Agrobacterium sp.)
Summary of the method: as §1

[5] = system: Arthrobacter 1 (Arthrobacter humicola)
Summary of the method: as §1

[6] = system: Arthrobacter 2 (Arthrobacter humicola)
Summary of the method: as §1

[7] = system: Arthrobacter 3 (Arthrobacter sp.)
Summary of the method: as §1

[8] = system: Community 10
Summary of the method: as §1

[9] = system: Community 4
Summary of the method: as §1

[10] = system: Community 6
Summary of the method: as §1

[11] = system: Community 7
Summary of the method: as §1

[12] = system: Community 8
Summary of the method: as §1

[13] = system: Community 9
Summary of the method: as §1

[14] = system: Flavobacterium 1 (Flavobacterium glaciei)
Summary of the method: as §1

[15] = system: Flavobacterium 2 (Flavobacterium succinicans)
Summary of the method: as §1

[16] = system: Hymenobacter 1 (Hymenobacter glaciei)
Summary of the method: as §1

[17] = system: Microbacterium 1 (Microbacterium arborescens)
Summary of the method: as §1

[18] = system: Neobacillus 1 (Neobacillus soli)
Summary of the method: as §1

[19] = system: Oryzobacter 1 (Oryzobacter terrae)
Summary of the method: as §1

[20] = system: Paenibacillus 1 (Paenibacillus castaneae)
Summary of the method: as §1

| Compound | relative growth [1] | relative growth [2] | relative growth [3] | relative growth [4] | relative growth [5] | relative growth [6] | relative growth [7] | relative growth [8] | relative growth [9] | relative growth [10] | relative growth [11] | relative growth [12] | relative growth [13] | relative growth [14] | relative growth [15] | relative growth [16] | relative growth [17] | relative growth [18] | relative growth [19] | relative growth [20] |
| --- | --- | --- | --- | --- | --- | --- | --- | --- | --- | --- | --- | --- | --- | --- | --- | --- | --- | --- | --- | --- |
| OC(Cc1ccccc1Cl)(Cn1nc[nH]c1=S)C1(Cl)CC1 (stereo not given) | 0.97 | 0.986 | 1.03 | 1.01 | 0.952 | 1.04 | 1.07 | 0.945 | 1.01 | 0.982 | 0.968 | 1.03 | 1.02 | 1.09 | 1 | 1.01 | 0.958 | 1.05 | 0.894 | 1.01 |
| O=[N+]([O-])c1cc(C(F)(F)F)c(Cl)c([N+](=O)[O-])c1Nc1ncc(C(F)(F)F)cc1Cl | 1.04 | 0.00203 (active) | 0.00448 (active) | 0.0123 (active) | 0.035 (active) | 0.0116 (active) | 0.0138 (active) | 0.534 (active) | 0.614 (active) | 0.498 (active) | 0.794 | 0.921 | 0.34 (active) | 0.0154 (active) | 0.00437 (active) | 0.0968 (active) | 0.928 | 0.169 (active) | 0.00855 (active) | 0.00404 (active) |
| CCSC(C)CC1CC(=O)C(/C(CC)=N/OC/C=C/Cl)=C(O)C1 (mixture of isomers) | 0.981 | 0.969 | 0.986 | 1.01 | 0.93 | 0.987 | 0.986 | 0.965 | 1.09 | 1.01 | 1.02 | 1 | 1.12 | 1 | 0.981 | 0.951 | 1.03 | 1.05 | 1.03 | 0.995 |
| CC1(C(=O)Nc2ccc(O)c(Cl)c2Cl)CCCCC1 | 0.972 | 0.983 | 0.993 | 0.983 | 0.846 | 1.02 | 0.984 | 0.827 | 0.977 | 0.984 | 1 | 0.942 | 1.1 | 0.982 | 0.979 | 0.654 (active) | 0.995 | 0.99 | 1.04 | 0.954 |
| CNC(=O)/C=C(\C)OP(=O)(OC)OC | 0.951 | 0.972 | 0.995 | 0.984 | 0.943 | 0.906 | 0.94 | 0.927 | 0.942 | 0.973 | 1.14 | 0.954 | 0.956 | 0.897 | 0.954 | 0.933 | 0.986 | 0.937 | 1.11 | 0.944 |
| COc1cc(OC)nc(NC(=O)NS(=O)(=O)c2ncccc2C(=O)N(C)C)n1 | 1.06 | 1.01 | 1.03 | 0.995 | 0.976 | 1.11 | 1.05 | 1.11 | 1.08 | 1.06 | 1.02 | 1.07 | 1.08 | 1.12 | 1.08 | 1.16 | 1.04 | 1.1 | 0.98 | 1.08 |
| O=C(O)COc1ccc(Cl)cc1Cl | 0.976 | 0.999 | 0.998 | 0.944 | 0.921 | 0.958 | 0.969 | 0.98 | 1.04 | 1.02 | 1.08 | 0.972 | 1.03 | 0.966 | 1.02 | 1.07 | 1.02 | 1 | 0.964 | 1.01 |
| COP(N)(=O)SC (stereo not given) | 0.996 | 1 | 0.972 | 1.14 | 0.92 | 0.0085 (active) | 0.137 (active) | 0.803 | 0.808 | 0.626 (active) | 1.34 | 0.924 | 0.575 (active) | 0.117 (active) | 0.952 | 1.01 | 0.992 | 0.856 | 1.03 | 0.194 (active) |
| CC(C)N(C(=O)COc1nnc(C(F)(F)F)s1)c1ccc(F)cc1 | 1.04 | 0.994 | 0.973 | 1.02 | 1.05 | 0.894 | 1.02 | 0.763 | 1.04 | 0.92 | 1.13 | 1.02 | 0.986 | 1.01 | 0.927 | 0.849 | 1.04 | 0.965 | 1.16 | 0.899 |
| CNC(=O)c1cc(Cl)cc(C)c1NC(=O)c1cc(Br)nn1-c1ncccc1Cl | 1.01 | 1.05 | 1.03 | 0.963 | 1.08 | 0.758 | 1.02 | 1.14 | 1.09 | 1.07 | 1.02 | 1.04 | 1.09 | 1 | 1.03 | 1.13 | 0.975 | 1.04 | 0.99 | 1.09 |
| CC(COc1ccc(Oc2ccccc2)cc1)Oc1ccccn1 (stereo not given) | 1.04 | 0.997 | 1.08 | 1.09 | 1.11 | 0.937 | 0.925 | 1.01 | 1.08 | 1.07 | 1.05 | 1.06 | 1.04 | 0.975 | 1.02 | 1.07 | 1.05 | 1.09 | 1.11 | 1.05 |
| CS(=O)(=O)c1cc(C(F)(F)F)ccc1C(=O)c1cnoc1C1CC1 | 1.02 | 1.01 | 1.04 | 1.01 | 1.1 | 1.08 | 1.04 | 1.13 | 1.14 | 1.13 | 0.983 | 1.02 | 1.09 | 1.01 | 1.07 | 1.04 | 1.02 | 1.06 | 0.94 | 1.13 |
| Oc1ccccc1-c1ccccc1 | 1.01 | 0.967 | 1.01 | 0.914 | 0.929 | 0.866 | 0.964 | 0.954 | 0.851 | 0.973 | 1.12 | 0.988 | 0.974 | 0.75 | 0.946 | 0.951 | 1.04 | 0.9 | 1.12 | 0.888 |
| CC1(C)C(C=C(Cl)Cl)C1C(=O)OC(C#N)c1ccc(F)c(Oc2ccccc2)c1 (stereo not given) | 0.997 | 1 | 1.07 | 1.03 | 1.19 | 0.879 | 0.946 | 0.911 | 0.954 | 0.928 | 0.868 | 1.06 | 0.995 | 1.02 | 0.998 | 1.03 | 1.04 | 0.981 | 1.14 | 0.826 |
| O=C(NC(=O)c1c(F)cccc1F)Nc1ccc(Cl)cc1 | 1.01 | 1.01 | 0.986 | 1.04 | 0.955 | 0.985 | 1.09 | 0.795 | 0.924 | 0.996 | 0.985 | 1.06 | 1.05 | 0.844 | 0.949 | 0.917 | 1.03 | 0.942 | 1.04 | 0.957 |
| O=[N+]([O-])/N=C1\NCCN1Cc1ccc(Cl)nc1 | 0.99 | 0.99 | 0.999 | 0.959 | 0.949 | 1.06 | 0.929 | 1.23 | 1.11 | 1.11 | 1.11 | 1.05 | 1.07 | 0.997 | 1.07 | 1.14 | 1 | 1.06 | 0.944 | 1.15 |

— the supplement of paper PMC12067926
